This is part of a sample that, as a whole, favours compounds with a hit. Of some 83,000 tested, about 20% had one in any assay.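 Percent growth is the endpoint: 0 to 100 indicates growth inhibition (40 means 60% inhibition), 0 means no net growth, and negative values indicate cell death.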 Values without a mark were called inactive. Activity calls are given as the source filed them. The calls were made as follows: active = growth percent below 10; inactive = the rest.
test system: CAKI-1 renal; experiment: NCI-60 one-dose screen, 48 h (100 = growth as untreated, 0 = no growth, -100 = all killed); conditions: 10 µM

| Compound | growth |
| --- | --- |
| Cc1ccc(C(=O)N/C(=C2/OCCN2C)[P+](c2ccccc2)(c2ccccc2)c2ccccc2)cc1 | 102% |
| CN(C)c1ccc(/C=C/c2nc3ccccc3c(=O)n2CC(=O)Nc2ccc(Cl)cc2)cc1 | 53.1% |
| Cc1ccc(CNC(=O)Cc2ccc3c(c2)CN(C2CCC(=O)NC2=O)C3=O)cc1 (configuration not stated) | 52.6% |
| Cc1ccn2c(C(=O)c3ccccc3)cc(-c3cc(-c4ccc(N(C)C)cc4)c(C#N)c(N)n3)c2c1 | 52.7% |
| CCOP(=O)(OCC)O[C@H]1CCC(=O)[C@@H]2[C@H]1[C@H]1C[C@@H]3[C@@]4(C)CCCC(C)(C(=O)OC)[C@@H]4CC[C@@]23C=C1C(C)C (some centres not stated) | 63.2% |
| C#CCNC(=O)CCC(=O)OC[C@]12CC[C@@H](C(=C)C)[C@@H]1C1CC[C@@H]3[C@@]4(C)CCCNC(C)(C)[C@@H]4CC[C@@]3(C)[C@]1(C)CC2 (some centres not stated) | 17.3% |
| C/C(=N\N=C\c1ccc(N(C)C)cc1)c1ccc2c(c1)Nc1ccccc1S2 | 56.5% |
| O=C(Nc1ccc(Cl)c([N+](=O)[O-])c1)Nc1ccc(Cl)c([N+](=O)[O-])c1 | 8.32% (active) |
| COc1ccc(CN2[C@H](C(=O)NCc3ccc(C(=O)NO)cc3)Cc3c([nH]c4ccccc34)[C@H]2C2CC2)cc1 | 72.3% |
| O=C(NO)c1ccc(CNC(=O)[C@H]2Cc3c([nH]c4ccccc34)[C@H](c3ccc(Cl)cc3)N2)cc1 | 29% |
| O=C(Cn1nc(-c2ccccc2)ccc1=O)NN1C(=O)c2ccccc2C1=O | 95.3% |
| OCc1[nH]nc2cc(Nc3ncc4ccc(Br)c(OC5CCC(O)CC5)c4n3)ccc12 (configuration not stated) | -17.2% (active) |
| COc1cc2c3c(n(CCCNCCO)c(=O)c2cc1OC)-c1nc2c(cc1C3=O)OCO2 | 7.66% (active) |
| COc1ccc(CN2[C@H](C(=O)NCCCCCCC(=O)NO)Cc3c([nH]c4ccccc34)[C@H]2C2CC2)cc1 | 4% (active) |
| COc1ccc(C2N(c3ccc(Br)cc3)N=C(C(C)=O)N2[C@H]2[C@H](OC(C)=O)O[C@H](COC(C)=O)[C@@H](OC(C)=O)[C@@H]2OC(C)=O)cc1 (some centres not stated) | 70.8% |
| CN1C(=O)N(C)C2SC(N/N=C/c3cccs3)=NC21 (configuration not stated) | 20.8% |
| Cc1cc(C)nc(/N=C(\N)Nc2ccc(S(=O)(=O)Nc3nc(C)cc(C)n3)cc2)n1 | 100% |
| O=C(Cc1ccc2c(c1)CN(C1CCC(=O)NC1=O)C2=O)NCCc1ccccc1 (configuration not stated) | 63.6% |
| CCNCCCn1c2c(c3cc(OC)c(OC)cc3c1=O)C(=O)c1cc3c(nc1-2)OCO3 | 7.87% (active) |

| Compound | growth |
| --- | --- |
| O=C(CNc1nc(-c2ccccc2)cs1)Nc1ccc(Cl)cc1[N+](=O)[O-] | 2.07% (active) |
| Cc1ccc2nc(-c3ccc(-c4nnc(SCC(=O)Nc5ccc(Cl)cc5)o4)cc3)[nH]c2c1 | 21.7% |
| Cc1ccc(C(=O)NNC(=O)CSc2nc3ccccc3c(=O)[nH]2)cc1 | 95.7% |
| CN(C)CCNC(=O)OCCCCOc1cc(O)c2c(=O)cc(-c3ccccc3)oc2c1 | -39.1% (active) |
| CCCCSc1nc(Nc2ccc(/C(C)=N/NC(N)=S)cc2)c(C#N)c(-c2ccccc2)n1 | 33.5% |
| O=c1[nH]c2ccccc2cc1CSc1ccc(Nc2nccc(-c3ccc4c(c3)OCO4)n2)cc1 | 98% |
| COc1cc2oc(-c3cccc(C(=O)Nc4ccc(Cl)cc4)c3)cc(=O)c2c(OCCNC(=O)CNC(=O)OC(C)(C)C)c1OC | 34.2% |
| Cc1ccc2nc(-c3ccc(-c4nnc(SCC(=O)Nc5ccc(Br)cc5)o4)cc3)[nH]c2c1 | 76.5% |
| COc1ccc(CN2[C@@H](C(=O)NCc3ccc(C(=O)NO)cc3)Cc3c([nH]c4ccccc34)[C@@H]2C)cc1 | 39.5% |
| O=C(CNc1nc(-c2ccccc2)cs1)Nc1cccc(Cl)c1 | 28.4% |
| NS(=O)(=O)c1ccc(NC(=O)CSc2ccc(-c3ccc(Cl)cc3)nn2)c(Br)c1 | 67% |
| Clc1ccc2c(N/N=C/c3c[nH]c4ccc(Br)cc34)ccnc2c1 | -94% (active) |
| Cc1ccc(-c2ccc(SCC(=O)Nc3ccc(S(N)(=O)=O)cc3Br)nn2)cc1 | 56.9% |
| CC(=O)Nc1ccc(-c2cn(-c3cccc(C(=O)Nc4cccc(OC(F)(F)F)c4)c3)nn2)cn1 | 94.5% |
| CCOC(=O)N/C(=C1/OCCN1C)[P+](c1ccccc1)(c1ccccc1)c1ccccc1 | 102% |
| O=C(NO)c1ccc(CNc2nc(-c3ccccc3)c3ccccc3n2)cc1 | -4.81% (active) |
| Cc1cc(C)nc(NS(=O)(=O)c2ccc(N/C(N)=N/c3nccc(-c4cccs4)n3)cc2)n1 | 74.2% |
| COc1cnc2c(c1)C(=O)c1c-2n(CCCNCCO)c(=O)c2cc(OC)c(OC)cc12 | 12% |
